# High-throughput results (PubChem BioAssay)
# This is one part of a sample in which hits are shown more often than they occur.
# CBX7 inh – CBX7 chromodomain binding inhibitors, primary screen, biochemical, AlphaScreen. Chromobox protein homolog 7 (Homo sapiens), O95931. AlphaScreen His6-CBX7 / biotin-H3K27me3 peptide binding; stronger effect = lower value. normalised signal (fraction of DMSO) (test concentration not listed). actives 1.1% (n = 66,000). AID 1224903, 2016; in the data active = normalised signal below about 0.5
# Target sequence (O95931 whole entry, looked up): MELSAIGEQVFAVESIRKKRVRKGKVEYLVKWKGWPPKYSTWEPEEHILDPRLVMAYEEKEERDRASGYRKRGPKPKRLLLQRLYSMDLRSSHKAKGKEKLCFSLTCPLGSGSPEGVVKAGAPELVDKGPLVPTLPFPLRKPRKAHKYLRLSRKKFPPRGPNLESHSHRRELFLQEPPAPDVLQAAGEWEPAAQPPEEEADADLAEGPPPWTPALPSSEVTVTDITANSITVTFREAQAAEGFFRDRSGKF
# Numbers without * were called inactive.
SMILES,CBX7 inh
O=C(Nc1cccc(O)c1)c1nn2c(c1Cl)NC(c1cccs1)CC2C(F)(F)F (stereo not given),1.2
CCOc1ccc2nc(N3CCC(C(=O)N4CCN(C)CC4)CC3)sc2c1,1
CCN1C(=O)c2ccccc2Sc2ccc(C(=O)NCC3CCCO3)cc21 (stereo not given),0.99
Brc1ccc(-c2nc(-c3ccccc3)c(-c3ccc(Oc4ccccc4)cc3)[nH]2)cc1,0.76
CC1CCCC(NC(=O)c2ccc3c(c2)N(Cc2ccc(Cl)cc2)C(=O)CS3)C1C (stereo not given),1
Cc1cccc(Nc2nc(-c3ccncc3)cs2)c1,0.72
COc1ccc(-c2csc(Nc3ccc(S(N)(=O)=O)cc3)n2)cc1C,0.55
Cc1ccccc1Nc1c(-c2cccnc2)nc2ccccn12,0.9
COc1ccc(C(=O)N2CC(=O)Nc3ccc(C)cc3C2c2ccc(F)cc2)c(OC)c1 (stereo not given),0.3*
CCNC(=O)CC1Sc2ccccc2NC1=O (stereo not given),0.91
Cc1ccccc1OCc1nc(C#N)c(NCCCn2ccnc2)o1,0.89
Cc1cccc(NC(=O)CSc2nccn2-c2ccc(Cl)cc2)c1C,0.44*
O=C1Cc2cc(S(=O)(=O)N3CCCC(C(=O)O)C3)ccc2N1 (stereo not given),0.97
Cc1ccn2c(Nc3ccc4c(c3)OCO4)c(-c3ccccn3)nc2c1,0.034*
COc1ccc(Nc2nc(-c3ccc(Cl)cc3)cs2)cc1,0.81
COc1cc(C(=O)NCc2nnc(SCC(=O)Nc3cc(C)on3)o2)cc(OC)c1OC,0.051*
CCc1ccc(NC2c3ccccc3C(=O)N2c2cccnc2)cc1 (stereo not given),0.91
CC(C)C(=O)NC(c1cccs1)c1cc(Cl)c2cccnc2c1O (stereo not given),0.64
CCc1ccc(-c2csc(Nc3ncccn3)n2)cc1,1.1
O=C(O)CC(NCc1cccnc1)c1cccs1 (stereo not given),1
CCn1c(=O)cc(OCC(=O)Nc2nccs2)c2ccccc21,0.96
Cc1cccc(Nc2nc(-c3ccccn3)cs2)c1,0.16*
CCOC(=O)N1CCN(C(=O)CC2C(=O)N(Cc3ccccc3)C(C)c3nc4ccccc4n32)CC1 (stereo not given),1
O=C(Nc1nc2ccc(Br)cc2s1)c1cccc(Oc2ccccc2)c1,1.1
CC(Nc1oc(COc2ccccc2F)nc1C#N)c1ccccc1 (stereo not given),0.8
SMILES,CBX7 inh
CC(=O)Nc1ccc(NS(=O)(=O)c2ccc3[nH]cc(C(=O)O)c(=O)c3c2)cc1,0.66
Cc1ccccc1Nc1c(-c2ccc(Cl)cc2)nc2cccc(C)n12,0.94
O=C(CCCN1C(=O)c2cccnc2C1=O)NC(c1ccccc1)c1ccccc1,1.1
Oc1ccc(Nc2nc(-c3ccccn3)cs2)cc1,0.0014*
Cc1ccc(OCCN2CCN(c3ncnc4scc(-c5ccccc5)c34)CC2)cc1,0.92
O=C(CN1C(=O)CSc2ncccc21)Nc1ccccc1Cl,1
CCCCOc1ccc(N2C(=O)CC(N3CCCCC3)C2=O)cc1 (stereo not given),1.1
COc1cc(-c2nnc(SCC(=O)c3ccc(Cl)cc3Cl)o2)cc(OC)c1OC,0.98
O=C1c2ccc([N+](=O)[O-])cc2C(=O)N1c1ccc2nc(-c3ccccc3)[nH]c2c1,1.1
CC1CCC(NC(=O)C2=CCN(S(=O)(=O)c3ccc(Br)cc3)CC2)CC1 (stereo not given),1
CCOC(=O)c1cnc2c(OC)cccc2c1Nc1ccc(OC)c(Cl)c1,0.86
O=C(Nc1nnc(-c2ccccc2Cl)o1)c1ccc(S(=O)(=O)N2CCOCC2)cc1,0.052*
COc1ccc(N2Cc3cccc(C(=O)NC4CCCCCC4)c3C2=O)cc1,1
Cc1ccc(CNC(=O)CN2C(=O)COc3ccc(C(C)(C)C)cc32)cc1,1.1
COc1ccc(C(NC(=O)CC(C)C)c2ccc3cccnc3c2O)cc1OC (stereo not given),0.061*
CCOC(CNC(=O)c1ccc2c(c1)ncn2-c1ccc(OCc2ccccc2)cc1)OCC,0.92
CCN(CCCNC(=O)Cc1cn(C)c2ccccc12)c1ccccc1,0.5*
Cc1ccnc(Nc2nc(-c3sc(N)nc3C)cs2)c1,0.4*
CN(Cc1ccccc1)c1oc(COc2ccccc2F)nc1C#N,0.42*
Cc1cccn2c(Nc3ccc4c(c3)OCCO4)c(-c3cccc(Cl)c3)nc12,0.76
Cc1ccc(OCCCn2cnc3cc(C)c(C)cc32)cc1,0.96
CSCC[C@@H](C(=O)Nc1ccc(C)c(F)c1)N1Cc2ccccc2C1=O,0.53
Oc1ccc(F)cc1-c1cc(-c2ccccc2F)[nH]n1,0.98
Fc1ccc(Nc2nnc(Cc3cccnc3)c3ccccc23)cc1,1.1
COc1ccc(CNC(=O)c2cn(C3CCCC3)c(=O)c3c2c2ccccc2n3C)cc1,0.93
SMILES,CBX7 inh
COc1cccc(OCC(O)CN2CCC(C)CC2)c1 (stereo not given),0.98
CCOc1ccc(CCNC(=O)CCNC(=O)Cn2ccc3ccccc3c2=O)cc1OCC,1.1
CCOC(=O)c1cnc2c(C)cccc2c1Nc1ccc(N(C)C)cc1,0.25*
CCOCCCNC(=O)c1cc(=O)n(Cc2cccc(Cl)c2)c2ccccc12,0.99
Brc1ccc(CNc2ccc3c(c2)ncn3-c2ccccc2)cc1,0.24*
CCc1ccc(NC(=O)N(C2CCCC2)C2CCN(C(C)=O)CC2)cc1,1
O=S(=O)(c1ccccc1)N1CCN(c2ccc3nnc(-c4ccccc4)n3n2)CC1,0.1*
CCN(CCNS(=O)(=O)c1ccc2c(c1)CCN2C(=O)C1CCC1)c1ccccc1,0.83
O=C(Nc1nnc(-c2cccs2)o1)c1ccc(S(=O)(=O)N2CCOCC2)cc1,0.71
COc1ccc(-n2c3c(cc(C(=O)Nc4ccc(OC)cc4OC)c2=O)C(=O)CC(C)(C)C3)cc1,1.1
CCCN(CCC)S(=O)(=O)c1ccc2c(c1)CC(C)N2C(C)=O (stereo not given),1.1
CCC1CCCCN1S(=O)(=O)c1ccc(NC(=O)c2oc3ccccc3c2C)cc1 (stereo not given),0.93
O=C1CCc2cc(S(=O)(=O)NC(Cc3ccccc3)C(=O)Nc3ccccc3F)ccc2N1 (stereo not given),1
Cc1onc(-c2ccccc2)c1C(=O)NCc1ccncc1,1.1
CCOC(=O)c1[nH]c2ccc(Cl)cc2c1CCN1C(=O)c2ccccc2C1=O,0.98
CC(C)(C)NC(=O)C1CCCN1S(=O)(=O)c1cccc2cccnc12 (stereo not given),1
COc1cccc(Nc2nc(-c3ccc(Cl)c(Cl)c3)cs2)c1,0.44*
COc1ccc(NC2c3ccccc3C(=O)N2Cc2ccccc2)cc1Cl (stereo not given),0.99
CCCOP(=O)(OCCC)c1nc(-c2ccccc2)oc1NC,0.87
O=C1c2ccccc2C(=O)N1CC(O)COCc1ccccc1 (stereo not given),1
Cc1ccc(Cl)c(OCC(O)Cn2cnc3cc(C)c(C)cc32)c1 (stereo not given),0.72
Brc1ccc(-c2nc(-c3ccccc3)c(-c3ccc(Sc4ccccc4)cc3)[nH]2)cc1,0.86
N#Cc1nc(-c2ccc(F)cc2)oc1N1CCCCCC1,0.79
Cc1ccn2c(Nc3ccccc3)c(-c3cccnc3)nc2c1,0.94
COCCN(CCOC)S(=O)(=O)c1ccc(C(=O)Nc2nc(-c3ccncc3)cs2)cc1,1
